{"source": "PubChem BioAssay (Tox21)", "note": "Records with an inconclusive call do not appear. Entries that show only a call come without a potency. Active and inactive are the calls of the source. Calls follow the shape of the dose curve; as a rule, active = well fitted curve in the direction sought with a large enough effect in the repeat runs; inconclusive = weak or mixed curves; inactive = no such curve, though single readings can be large; an effect the other way counts as inactive or inconclusive."}
{"test": "qHTS assay to identify small molecule agonists of the RXR signaling pathway - cell viability counter screen (AID 1159529); also: nearly all actives have a fitted effect of over 50% in size; also: potency is read from the fitted curve at half-maximal effect", "settings": "RXR-alpha-bla HEK293T viability, CellTiter-Glo, 16 h; series mostly up to 76.8 µM", "procedure,_shortened": "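RXR-alpha-UAS-bla HEK 293T cells in medium with 2% charcoal-stripped FBS were preincubated 5 hr, then exposed to compounds for 16 hr at 37 C. Viability was read as CellTiter-Glo luminescence after 30 min at room temperature.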"}
{"compound": "O=C1C[C@@H]2OCC=C3CN4CC[C@]56c7ccccc7N1[C@H]5[C@H]2[C@H]3C[C@H]46", "Potency": "inactive"}
{"compound": "c1cc[n+]2c(c1)-c1cccc[n+]1CC2", "Potency": "inactive"}
{"compound": "[O]=[Cr](=[O])([OH])[O][Cr](=[O])(=[O])[OH]", "Potency": "0.0027 µM (active)"}
{"compound": "Fc1ccc(C(OCCN2CCN(CCCc3ccccc3)CC2)c2ccc(F)cc2)cc1", "Potency": "16.9 µM (active)"}
{"compound": "COC(=O)N(OC)c1ccccc1COc1ccn(-c2ccc(Cl)cc2)n1", "Potency": "inactive"}
{"compound": "CCC(C)c1cccc(C(C)CC)c1O", "note": "(configuration not stated)", "Potency": "inactive"}
{"compound": "CO/N=C(\\C(=O)OC)c1ccccc1CO/N=C(\\C)c1cccc(C(F)(F)F)c1", "Potency": "inactive"}
{"test": "qHTS assay to identify small molecule antagonists of the retinoid acid receptor (RAR) signaling pathway - cell viability counter screen (AID 1159551); also: nearly all actives have a fitted effect of over 35% in size", "settings": "C3RL4 cells viability, ATP luminescence (CellTiter-Glo), 6 h; series mostly up to 92.4 µM", "procedure,_shortened": "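Seed C3RL4 cells; next day add compound, then retinol to 1 uM final; incubate 6 h at 37 C; add CellTiter-Glo; read luminescence after 30 min at RT.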"}
{"compound": "Cc1c([N+](=O)[O-])c(C)c([N+](=O)[O-])c(C(C)(C)C)c1[N+](=O)[O-]", "Potency": "inactive"}
{"compound": "CC(C)(C)c1ccc(OP(=O)(Oc2ccccc2)Oc2ccccc2)cc1", "Potency": "inactive"}
{"compound": "C#CCC1=C(C)C(OC(=O)C2C(C=C(C)C)C2(C)C)CC1=O", "note": "(configuration not stated)", "Potency": "inactive"}
{"compound": "c1ccc2nc(N3CCNCC3)ccc2c1", "Potency": "inactive"}
{"compound": "O.O.O.O=C([O-])[C@H]([O-])[C@@H]([O-])C(=O)[O-].O=C([O-])[C@H]([O-])[C@@H]([O-])C(=O)[O-].[K+].[K+].[Sb+3].[Sb+3]", "Potency": "inactive"}
{"compound": "CCC(C)Nc1c([N+](=O)[O-])cc(C(C)(C)C)cc1[N+](=O)[O-]", "note": "(configuration not stated)", "Potency": "inactive"}
{"compound": "CCOP(=S)(NC(C)C)Oc1ccccc1C(=O)OC(C)C", "note": "(configuration not stated)", "Potency": "inactive"}
{"compound": "Cc1c([N+](=O)[O-])cc2c(c1[N+](=O)[O-])C(C)(C)CC2(C)C", "Potency": "inactive"}
{"compound": "ClC1=C(Cl)[C@]2(Cl)[C@@H]3[C@H]4C[C@H]([C@@H]5O[C@H]45)[C@@H]3[C@@]1(Cl)C2(Cl)Cl", "Potency": "inactive"}
{"compound": "NC1CCC(CC2CCC(N)CC2)CC1", "note": "(configuration not stated)", "Potency": "inactive"}
{"compound": "O=[N+]([O-])[O-].[Tl+]", "Potency": "inactive"}
{"compound": "CCCCCCC[CH2][Sn]([Cl])([Cl])[CH2]CCCCCCC", "Potency": "inactive"}
{"compound": "C=CCOC(=O)c1ccccc1N", "Potency": "inactive"}
{"compound": "CCOP(=O)(OCC)Oc1nc(Cl)c(Cl)cc1Cl", "Potency": "inactive"}
{"compound": "CN1CCc2cc(Cl)c(O)cc2[C@H]2c3ccccc3CC[C@@H]21", "Potency": "inactive"}
{"compound": "Brc1ccc(Oc2ccc(Br)cc2Br)c(Br)c1", "Potency": "inactive"}
{"compound": "CC1=C2C[C@H]3[C@@H](CC=C4C[C@@H](O)CC[C@@]43C)[C@@H]2CC[C@]12O[C@@H]1C[C@H](C)CN[C@H]1[C@H]2C", "Potency": "inactive"}
{"compound": "CCC[CH2][Sn]([CH2]CCC)([O]C(C)=O)[O]C(C)=O", "Potency": "inactive"}
{"compound": "O=S(=O)(NS(=O)(=O)C(F)(F)F)C(F)(F)F", "Potency": "inactive"}
{"compound": "CCC(OC(C)=O)C(CC(C)NC)(c1ccccc1)c1ccccc1", "note": "(configuration not stated)", "Potency": "inactive"}
{"compound": "CCCCC/C=C\\C/C=C\\C/C=C\\C/C=C\\CCCC(=O)NCC(=O)O", "Potency": "inactive"}
{"compound": "CCCCCCCc1ccc(O)cc1", "Potency": "inactive"}
{"compound": "c1ccc(Nc2ccc(Nc3ccccc3)cc2)cc1", "Potency": "inactive"}
{"compound": "N#CC(C#N)=NNc1cccc(Cl)c1", "Potency": "inactive"}
{"compound": "CCO/N=C(\\CC)C1=C(O)CC(c2c(C)cc(C)cc2C)CC1=O", "note": "(configuration not stated)", "Potency": "inactive"}
{"compound": "CCOP(=S)(OCC)Oc1cc(C)nc(N(CC)CC)n1", "Potency": "inactive"}
{"compound": "O=C(NC(=O)c1c(F)cccc1F)Nc1ccc(Oc2ccc(C(F)(F)F)cc2Cl)cc1F", "Potency": "inactive"}
{"compound": "Cc1ccccc1OP(=O)(Oc1ccccc1C)Oc1ccccc1C", "Potency": "inactive"}
{"compound": "N#Cc1c2ccccc2cc2ccccc12", "Potency": "inactive"}
{"compound": "CSC(=O)c1c(C(F)F)nc(C(F)(F)F)c(C(=O)SC)c1CC(C)C", "Potency": "inactive"}
